FECH block = human FECH heme synthesis enzyme inhibition; purified FECH, Ni-mesoporphyrin absorbance 550 nm; calls only at 10 µM (by protocol); 20,000 compounds, 3.3% hits;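 active means enzyme reaction rate more than 3 SD below the solvent-only control wells on the same plate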;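 further: lower slope than DMSO wells means FECH inhibition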
Target sequence (P22830 whole entry, looked up): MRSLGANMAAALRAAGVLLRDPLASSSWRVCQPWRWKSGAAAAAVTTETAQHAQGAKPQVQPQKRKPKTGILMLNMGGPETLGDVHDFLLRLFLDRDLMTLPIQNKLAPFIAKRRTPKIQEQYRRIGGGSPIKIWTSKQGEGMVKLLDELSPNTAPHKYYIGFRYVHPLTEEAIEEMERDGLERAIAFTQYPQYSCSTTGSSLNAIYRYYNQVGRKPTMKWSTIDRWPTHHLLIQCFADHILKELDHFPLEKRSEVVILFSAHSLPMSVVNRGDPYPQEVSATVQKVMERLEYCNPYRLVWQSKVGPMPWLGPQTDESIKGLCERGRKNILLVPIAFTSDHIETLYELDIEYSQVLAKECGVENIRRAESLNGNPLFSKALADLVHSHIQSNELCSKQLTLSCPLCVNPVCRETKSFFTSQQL
Calls only; n = inactive; + = active, no number. The sample as a whole holds a higher share of hits than the screen did.

SMILES	FECH block
COCC(=O)N1C[C@H]2CNC[C@@]2(C(=O)NCCc2ncccc2C)C1	n
Cc1ccc(NC(=O)CN2CCN(Cc3ccccc3C)S2(=O)=O)c(C)c1	+
O=c1cc(CN2CCOCC2)nc2nc(NCc3ccc(Cl)cc3)[nH]n12	n
CCOc1cc(C(=O)Nc2cc(N3CCCS3(=O)=O)ccc2OC)cc(OCC)c1OCC	n
COc1ccc(N2C(=O)CCS2(=O)=O)cc1S(=O)(=O)N1CCCC1	n
c1cnc2c(-c3nccn3CCc3cnc[nH]3)cccc2c1	n
CCN(Cc1cnn(C)c1)C(=O)c1ccc(-c2ncn[nH]2)cc1	n
Cc1cccc(CN2CCCN(CC(=O)Nc3c(C)cc(C)cc3C)S2(=O)=O)c1	+
Cc1cccc(CN2CCCN(CC(=O)Nc3cc(C)ccc3C)S2(=O)=O)c1	n
CCCCNC(=O)CSC1=NS(=O)(=O)c2ccccc2N1CC	+
Cc1cccc(C)c1OC1CN(CCC(=O)Nc2nccs2)C1	n
CCOC(=O)c1c(NC(=O)c2cccs2)sc2c1CCN(C(C)C)C2	n
Cc1cccc(C(=O)Nc2nc3n(n2)C(c2ccc(Cl)cc2)C=C(c2ccccc2)N3)c1 (stereo not drawn)	+
CCNC(=O)COc1nc(CC)nc2onc(-c3ccc(F)cc3)c12	+
CCN(CCCNC(=O)C1CCCN1c1nnc(N2CCCC2=O)s1)Cc1ccccc1 (stereo not drawn)	n
CCOCc1nccc(-c2cc(C(=O)O)ccn2)n1	+
NC(=O)c1cnc2n1CCN(C(=O)c1nc3c(s1)CCCC3)C2	n
CC(C)Oc1cccc(F)c1-c1nccc(N2CCCC(O)C2)n1 (stereo not drawn)	n
O=C(O)[C@H]1C[C@@H](C(=O)N2CCCC2)CN(C(=O)CCCCc2ccccc2)C1	n
Cc1noc(C)c1C(=O)NCC1CCN(Cc2cccc(O)c2)CC1	n
O=C(Cc1ccc(F)cc1)N1CCN(S(=O)(=O)c2cc3c4c(c2)CCN4C(=O)CC3)CC1	n
Cc1ccc(C(=O)Nc2nc3n(n2)C(c2ccc(F)cc2)C=C(c2ccccc2)N3)cc1 (stereo not drawn)	n
COc1cc(-n2cnnc2)c2ncccc2c1	n
COc1cccc(NCc2cc(=O)n3[nH]c(NCc4ccccc4Cl)nc3n2)c1	+
CCc1cc(Sc2ccccc2NC(=O)c2cccs2)n2nc(C)nc2n1	n
SMILES	FECH block
O=C(CN1C(=O)c2ccccc2S1(=O)=O)NCc1ccc2c(c1)OCO2	n
COc1cccc(-c2cc(N3CCN(S(=O)(=O)c4cc(OC)ccc4OC)CC3)ncn2)c1	+
CCc1ccc2c(c1)-c1ccccc1S(=O)(=O)N2CC(=O)Nc1ccc2c(c1)OCO2	n
CC(c1cccc(-c2cccc(C(F)(F)F)n2)c1)N(C)C (stereo not drawn)	n
COc1ccc(OCc2nc(C(=O)N3CCNCC3c3ccccc3)co2)cc1 (stereo not drawn)	n
CCCCNC(=O)CC1CCN(S(=O)(=O)c2ccccc2)CC1	n
Cc1ccc(-c2cc(N3CCN(S(=O)(=O)c4ccc(CC(C)C)cc4)CC3)ncn2)cc1	n
COc1cc2[nH]c(=O)[nH]c2cc1-n1cnnc1	n
CC(=O)Nc1ccccc1SCC(=O)N1CCn2cccc2C1C (stereo not drawn)	+
COc1ccc(NC(=O)CCc2c(C)n(C)c3cc(-c4ccccc4OC)nn3c2=O)c(OC)c1	n
CCc1ccc(NCc2cc(=O)n3[nH]c(NCc4ccc(Cl)cc4)nc3n2)cc1	n
CCc1nc(OCC(=O)NCc2ccc(C)o2)c2c(C)c(C)oc2n1	n
CC(=O)Nc1nc2n(n1)C(c1c(F)cccc1Cl)C=C(c1ccc(C)cc1)N2 (stereo not drawn)	n
Clc1ccc(Nc2nc(N3CCN(c4ccccc4)CC3)nc3c2cnn3-c2ccccc2)cc1	n
O=C(C1CCCN(c2ncnc3c2nc2n3CCCCC2)C1)N1CCOCC1 (stereo not drawn)	n
CCOC(=O)Cc1ccc(NC(=O)Nc2ccc(Sc3cc(CC)nc4nc(C)nn34)cc2)cc1	+
CCc1cc(CN(C)CC(=O)NC(C)c2ccc(C)cc2)on1 (stereo not drawn)	n
Cc1ccc(Nc2c(-c3ccc4c(c3)CCCC4)c(=O)c2=O)cc1C	n
CCN1C(SCC(=O)N2CCCC2)=NS(=O)(=O)c2ccccc21	+
CN1CCN(C(=O)CN2c3ccc(Br)cc3-c3ccccc3S2(=O)=O)CC1	+
Cc1cccc(C(C(=O)NCc2cc(-c3ccco3)on2)N(C)C)c1 (stereo not drawn)	n
Cc1cccc(CN2CCN(CC(=O)Nc3cc(C)ccc3C)S2(=O)=O)c1	+
CCc1c(C)nc2ncnn2c1Sc1ccc(NC(=O)Nc2ccsc2C(=O)OC)cc1	+
Cc1ccc(NCc2cc(=O)n3[nH]c(NCc4ccccc4)nc3n2)cc1	n
CCc1cc(Sc2ccc(NC(=O)C(C)(C)C)cc2)n2ncnc2n1	n
SMILES	FECH block
COc1cccc(-c2cc(N3CCN(S(=O)(=O)c4cc(Cl)ccc4OC)CC3)ncn2)c1	n
COc1cc(NC(=O)CSCc2nc(-c3ccccc3)no2)cc(OC)c1	n
CN(CCO)c1nc(Nc2ccccc2)c2cnn(-c3ccccc3)c2n1	n
Cc1cc(C(=O)N2C[C@@H](N)C[C@H]2C(=O)NC(C)C)c(-c2ccccc2)o1	n
Cc1ccccc1CNC(=O)c1cccn1-c1nnc(N2CCCCC2)s1	n
CCOc1ccc(Nc2nc(N3CCOCC3)nc3c2cnn3-c2ccccc2)cc1	n
Cc1cc(C)n2nc(CN(c3ccc(F)cc3)S(=O)(=O)c3ccccc3)nc2n1	n
Clc1ccc(CN2CCN(Cc3cnc(CC4CCCC4)[nH]3)CC2)cc1	n
Cc1ccc(CN2CCCN(CC(=O)Nc3ccc(C)cc3Cl)S2(=O)=O)cc1	n
COc1ccc(Nc2nc(N3CCN(CCO)CC3)nc3c2cnn3-c2ccccc2)cc1	n
Cc1ccc(-c2cc(N3CCN(S(C)(=O)=O)CC3)ncn2)cc1	n
O=C(O)c1cc(NS(=O)(=O)c2ccc(Br)s2)cnc1N1CCCCCC1	n
CN1CCCC(CCNC(=O)CCN2CCCCO2)C1 (stereo not drawn)	n
COC(=O)c1ccc(OC)c(CN2CCN(Cc3ccc(F)cc3Cl)S2(=O)=O)c1	n
COc1ccc(CNc2nc3nc(CN4CCc5ccccc5C4)cc(=O)n3[nH]2)cc1	+
O=C(CCN1CCCCO1)N(Cc1ccccc1)Cc1nccs1	n
CN1CCN(c2nc(Nc3ccc(Cl)cc3)c3cnn(-c4ccccc4)c3n2)CC1	+
Cc1cccc(C)c1NC(=O)CN1CCN(Cc2ccc(F)cc2Cl)S1(=O)=O	n
Cc1ccccc1C(=O)N1CCc2c(c(C(=O)NCc3ccccc3)nn2C)C1	n
CCCN1CCN(C(=O)C2CCN(c3ccc(-c4cccs4)nn3)CC2)CC1	n
Cc1ccc(C)c(NC(=O)CN2CCCN(Cc3cccc(F)c3)S2(=O)=O)c1	n
O=C(O)CSc1nnc(CN2CCCCC2)n1-c1cccc(Cl)c1	n
CCCc1nc(C(=O)N2CCN(C)C3(CCN(C)CC3)C2)cs1	n
Cc1cccc(C(C(=O)NCc2cn3cc(C)sc3n2)N(C)C)c1 (stereo not drawn)	n
CCCn1c(CNS(=O)(=O)c2cc(C)cc(C)c2)nc2cccnc21	n
CSc1cccc(NC(=O)CN2CCCN(Cc3cccc(C)c3)S2(=O)=O)c1	n
CCN1C(SCC(=O)Nc2c(C)cc(C)cc2C)=NS(=O)(=O)c2ccccc21	+
Cc1cc(C)n(CCn2cc(CCc3ccccc3)nn2)c(=O)n1	n
